Holding throughout (assay): NCI-60 one-dose screen, 48 h (100 = growth as untreated, 0 = no growth, -100 = all killed)
One assay deals with HCT-15 colon. Particulars: 10 µM unless noted.
In a further assay the test system is HT29 colon. Particulars: 10 µM unless noted.
The next assay relates to SNB-75 CNS. Conditions: 10 µM unless noted.
The subject of a further assay is SNB-19 CNS. Particulars: 10 µM unless noted.
In a further assay the test system is PC-3 prostate. Particulars: 10 µM unless noted.
The next assay has as its system SK-MEL-5 melanoma. Particulars: 10 µM unless noted.
The test system of the next assay is UACC-62 melanoma. Particulars: 10 µM unless noted.
A further assay has as its system LOX IMVI melanoma. Particulars: 10 µM unless noted.
The next assay relates to SK-MEL-28 melanoma. Particulars: 10 µM unless noted.
The test system of another assay is SK-MEL-2 melanoma. Particulars: 10 µM unless noted.
In the next assay the test system is EKVX NSCLC. Conditions: 10 µM.
Another assay relates to SN12C renal. Particulars: 10 µM unless noted.
For another assay, the system named is UO-31 renal. Particulars: 10 µM unless noted.
The next assay has as its system TK-10 renal. Particulars: 10 µM unless noted.
The next assay has as its system ACHN renal. Conditions: 10 µM unless noted.
A further assay deals with CAKI-1 renal. Conditions: 10 µM unless noted.
A further assay relates to A498 renal. Conditions: 10 µM unless noted.
The next assay deals with CCRF-CEM leukemia. Conditions: 10 µM.
A further assay has as its system MOLT-4 leukemia. Particulars: 10 µM unless noted.

The panel holds about 83,000 compounds, 20% with a hit somewhere; the sample as a whole holds those more often.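 How to read the values: 0–100, growth inhibition (40 = 60% inhibited); 0, no net growth; -100 to 0, cell death (-40 = 40% of starting cells died; -100 = all dead).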 A number with no mark means an inactive call. Active and inactive are the calls of the source. Rule for the calls: active = growth percent below 10; inactive = the rest.

Turning to `COc1cc2ncnc(-n3ncc4cc(NC(=O)Nc5ccc(Cl)c(C)c5)ccc43)c2cc1OC`, the growth is 103% in the assay on HCT-15 colon; 73.6% in the assay on HT29 colon; 82.7% with SNB-75 CNS; 109% in the assay on SNB-19 CNS; 65.6% in the assay with PC-3 prostate; 88% in the assay on SK-MEL-5 melanoma. Moreover, the growth in the assay on UACC-62 melanoma was 88.9%; in the assay on LOX IMVI melanoma, 98%; with SK-MEL-28 melanoma, 80.5%; with SK-MEL-2 melanoma, 92.5%; in the assay on EKVX NSCLC it was 97.7%; in the assay with SN12C renal, 98.8%. The growth is 100% in the assay with UO-31 renal; 95.9% in the assay with TK-10 renal; 103% in the assay with ACHN renal; 92.7% with CAKI-1 renal; 101% with A498 renal; 102% in the assay with CCRF-CEM leukemia. In addition, the growth with MOLT-4 leukemia is 84%.

Consider `COc1cc(-c2cc3cnccc3c3nc(N)c4ccncc4c23)cc(OC)c1OC`, for which the growth in the assay on HCT-15 colon is 38.5%; in the assay on HT29 colon it was 47.6%; in the assay with SNB-75 CNS, -2.5% (active); in the assay with SNB-19 CNS, 53.3%; in the assay on PC-3 prostate, 37.3%; with SK-MEL-5 melanoma, 44.6%. The growth with UACC-62 melanoma was 41.6%; in the assay with LOX IMVI melanoma, 36.1%; in the assay with SK-MEL-28 melanoma it was 75.3%; in the assay with SK-MEL-2 melanoma, 70.1%; with EKVX NSCLC it was 55.3%; in the assay with SN12C renal, 40.7%. The growth was 11.9% in the assay with UO-31 renal; 22.6% with TK-10 renal; 34.5% in the assay with ACHN renal; 43.6% in the assay with CAKI-1 renal; -16.8% (active) in the assay on A498 renal; 36.5% with CCRF-CEM leukemia. Besides, the growth with MOLT-4 leukemia is 32.9%.

As to `CCOC(=O)c1c(C)oc2ncnc(Nc3ccc(NC(=O)Nc4ccc(CC)cc4)cc3)c12`, the growth is 105% in the assay with HCT-15 colon; 103% in the assay on HT29 colon; 80.6% in the assay on SNB-75 CNS; 98% with SNB-19 CNS; 90.8% in the assay with PC-3 prostate; 93.8% in the assay on SK-MEL-5 melanoma. The growth in the assay on UACC-62 melanoma is 108%; with LOX IMVI melanoma, 100%; with SK-MEL-28 melanoma it was 105%; in the assay with SK-MEL-2 melanoma it was 120%; in the assay with EKVX NSCLC, 102%; in the assay on SN12C renal, 107%. The growth with UO-31 renal is 94.8%; in the assay on TK-10 renal it was 112%; in the assay with ACHN renal, 98.9%; in the assay on CAKI-1 renal it was 98.4%; with A498 renal it was 109%; in the assay with CCRF-CEM leukemia, 93.8%. In addition, in the assay with MOLT-4 leukemia, the growth is 98.7%.

With `Cc1ccc(OCCn2ccc(=O)n(CCOc3ccc(Cl)cc3C(=O)c3cc(C)cc(C)c3)c2=O)cc1`, the growth is 27.8% in the assay on HCT-15 colon; 18.9% in the assay on HT29 colon; 33.5% in the assay on SNB-75 CNS; 57.5% in the assay with SNB-19 CNS; 29.2% with PC-3 prostate; 49.2% in the assay on SK-MEL-5 melanoma. For the same compound, the growth is 32.7% in the assay on UACC-62 melanoma; 47% with LOX IMVI melanoma; 68.3% with SK-MEL-28 melanoma; 41.2% in the assay with SK-MEL-2 melanoma; 47% in the assay on EKVX NSCLC; 62% in the assay on SN12C renal. The growth with UO-31 renal is 41.8%; in the assay with TK-10 renal, 61.7%; in the assay with ACHN renal, 60.6%; in the assay on CAKI-1 renal it was 47.6%; in the assay on A498 renal, 33.7%; with CCRF-CEM leukemia, 25.7%. Besides, the growth with MOLT-4 leukemia was 19.2%.

As to `COC(=O)c1c[n+]([O-])ccc1OC`, the growth is 103% in the assay on HCT-15 colon; 107% in the assay on HT29 colon; 96.6% in the assay with SNB-75 CNS; 101% with SNB-19 CNS; 99.5% with PC-3 prostate; 99.7% with SK-MEL-5 melanoma. In addition, the growth with UACC-62 melanoma was 101%; in the assay with LOX IMVI melanoma, 104%; in the assay with SK-MEL-28 melanoma, 91.4%; in the assay with SN12C renal, 98.2%; with UO-31 renal, 85.2%; with TK-10 renal it was 102%. The growth in the assay on ACHN renal was 108%; in the assay with CAKI-1 renal, 97.2%; in the assay on A498 renal, 111%; in the assay on MOLT-4 leukemia it was -47.4% (active).

Take `O=C1Nc2ccccc2/C1=C/c1cn(CC(O)Cn2cc(/C=C3\C(=O)Nc4ccccc43)c3ccccc32)c2ccccc12` (centres undefined): the growth in the assay on HCT-15 colon was -69.8% (active); with HT29 colon, -20.2% (active); in the assay on SNB-75 CNS it was -95.9% (active); with SNB-19 CNS it was -43% (active); with PC-3 prostate, -86.3% (active); in the assay with SK-MEL-5 melanoma, -80.2% (active). Besides, the growth was -75.2% (active) in the assay with UACC-62 melanoma; -84.5% (active) in the assay with LOX IMVI melanoma; -85% (active) with SK-MEL-28 melanoma; -57.6% (active) in the assay on SK-MEL-2 melanoma; -62.3% (active) in the assay on EKVX NSCLC; -53.6% (active) in the assay on SN12C renal. The growth in the assay with UO-31 renal is -9.18% (active); in the assay on TK-10 renal, -15.1% (active); in the assay with ACHN renal, -68.4% (active); with CAKI-1 renal, 9.83% (active); with A498 renal, -73.2% (active); in the assay on CCRF-CEM leukemia, -30.6% (active). For the same compound, the growth in the assay with MOLT-4 leukemia is -29.4% (active).

`CCCCCSc1ccc2nc(NC(=O)OCCC)sc2c1`: the growth in the assay with HCT-15 colon was 26.1%; in the assay on HT29 colon, 15.9%; with SNB-75 CNS, 13.3%; in the assay with SNB-19 CNS it was 40.9%; with PC-3 prostate, 27.7%; with SK-MEL-5 melanoma, 17.7%. The growth in the assay on UACC-62 melanoma was 31.1%; in the assay on LOX IMVI melanoma, 38.6%; with SK-MEL-28 melanoma, 70.9%; in the assay on SK-MEL-2 melanoma, 51.7%; in the assay with EKVX NSCLC, 34.2%; in the assay on SN12C renal it was 57.4%. The growth is 51.8% with UO-31 renal; 70.1% in the assay with TK-10 renal; 42.8% in the assay on ACHN renal; 32.4% with CAKI-1 renal; 11.2% in the assay on A498 renal; 20.3% in the assay with CCRF-CEM leukemia. For the same compound, the growth in the assay on MOLT-4 leukemia was 30.7%.

With `CCOC(=O)c1c(C)oc2ncnc(Nc3ccc(C(=O)NCCc4ccccc4)cc3)c12`, the growth is 92.3% in the assay with HCT-15 colon; 58.9% in the assay with HT29 colon; 7.02% (active) in the assay on SNB-75 CNS; 84.1% in the assay with SNB-19 CNS; 59.2% in the assay with PC-3 prostate; 85.6% in the assay with SK-MEL-5 melanoma. The growth was 95% in the assay on UACC-62 melanoma; 75.2% in the assay with LOX IMVI melanoma; 87.9% in the assay with SK-MEL-28 melanoma; 82.5% in the assay on SK-MEL-2 melanoma; 90.4% with EKVX NSCLC; 99.4% in the assay with SN12C renal. Also, the growth with UO-31 renal is 97.4%; in the assay with TK-10 renal it was 102%; in the assay on ACHN renal it was 88.7%; with CAKI-1 renal it was 92.6%; with A498 renal, 77.6%; in the assay with CCRF-CEM leukemia, 81%. In the assay on MOLT-4 leukemia, the growth is 105%.

These data come from PubChem BioAssay (NCI).
